From PubChem
This is a sample that favours compounds with a hit; in the whole collection about 5.2% have one here.
Tau fluor cs: counter-screen for tau fibril formation inhibitors | tau K18 P301L Alexa594 fluorescence, heparin fibrillization | Potency, µM (titrated, usually from 57.7 µM), for the others: at the highest dose activity change, negative = decrease | 280,000 tested, 0.93% active | AID 1463; further: potency means the concentration at half of the fitted maximal effect; nearly all actives have a fitted effect of over 55% in size
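Human tau K18 P301L (15 uM unlabeled, 0.24 uM Alexa 594-labeled) in 100 mM sodium acetate pH 7 with 20 uM heparin, 6 hr at 37 C. ThT 30 uM added, 1 hr ambient; Alexa 594 FP and total fluorescence read at 555/632 nm.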
FBPA coupling cs: coupling enzyme interference in Giardia aldolase counter-screen. 290,000 tested, 0.67% active. coupling enzyme system counterscreen, AmpLite Red fluorescence. activity change, negative = inhibition, % at 58.2 µM, hits read low. AID 2472; in the data active means activity change below about -30%
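Fluorescence at 525 nm excitation and 598 nm emission measured inhibition of the coupled detection system without aldolase. Compounds (at 57.5 uM final) were preincubated 10 min at room temperature with coupling enzyme reagent before a 20 min substrate/AmpLite Red step.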
Sfp PPTase inh: inhibitors of Bacillus subtilis Sfp phosphopantetheinyl transferase; Q9F4F7; Biochemical Sfp PPTase activity, qHTS; Potency, µM, without a hit: largest response in the series, negative = inhibition, usual class: inhibitors; 310,000 tested, 3.5% active;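 further: the enzyme is Sfp with the accession as filed and its product quenches rhodamine fluorescence; potency means the concentration at half of the fitted maximal effect; 0% = enzyme reaction without inhibitor and -100% = no enzyme wells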
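With Hepes-Na pH 7.6 buffer containing 10 mM MgCl2, Sfp (15 nM) modified BHQ-2-YbbR (12.5 uM) using rhodamine-CoA (5 uM). Two reads 30 minutes apart at 525/598 nm yielded each well's rate.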
Tau fibril FP: tau fibrillization inhibition (FP) | P10636 | K18 P301L tau heparin fibrillization, Alexa594 FP, 6 h | Potency, µM (series often up to 57.7 µM), for inactives: at the top dose activity, negative = inhibition, actives largely listed as inhibitors | 280,000 tested, 0.39% active; further: potency means the concentration at half of the fitted maximal effect; nearly all actives have a fitted effect of over 55% in size
Target sequence (P10636 561-689 P618L limits assumed): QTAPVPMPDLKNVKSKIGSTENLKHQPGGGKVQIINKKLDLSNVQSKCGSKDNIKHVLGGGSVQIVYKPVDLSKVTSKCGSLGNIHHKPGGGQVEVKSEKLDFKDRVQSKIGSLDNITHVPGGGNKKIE
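FP of Alexa 594-tau after heparin (20 uM) induction. Substrate: human K18 P301L, 15 uM unlabeled, 0.24 uM labeled. Buffer 100 mM sodium acetate pH 7. 6 hr, 37 C.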
Tau fibril ThT: tau fibrillization inhibition (ThT binding) | AID 1460 | Potency, µM (titrated, usually from 57.4 µM), for the others: top-dose activity, negative = inhibition, most hits filed as inhibitors | recombinant tau K18 P301L (four-repeat tau fragment), heparin-induced fibrillization, ThT fluorescence | 270,000 tested, 2.1% active; further: potency means the concentration at half of the fitted maximal effect; nearly all actives have a fitted effect of over 55% in size
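In this qHTS, human K18 P301L tau is incubated with compound and heparin for 6 hr at 37 C, and Thioflavin T fluorescence then reports fibril load.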
Numbers without * were called inactive; ? = inconclusive; . = not tested or not shown; ! = a repeat was not active; [ ] = another dose, or the depositor's remark. Unless noted, the call rests on the fitted dose curve; in most records, active means well fitted curve in the direction sought with a large enough effect; inconclusive means small, poorly fitted or top-dose-only effect, or another doubt; inactive means no such curve, though single readings can be large; an effect the other way counts as inactive or inconclusive. Unless noted, on the % scale 0 is the no-effect control and ±100 the full control effect.

SMILES	Tau fluor cs	FBPA coupling cs	Sfp PPTase inh	Tau fibril FP	Tau fibril ThT
CCc1c(C)c(C#N)c2[nH]c3ccccc3n2c1=S	?	-21	79µM*	9%	?
C/C(=N\NC(=O)c1cccc(N/N=C(\C)c2ccc([N+](=O)[O-])cc2)c1)c1ccc([N+](=O)[O-])cc1	?	0	0%	7%	0.5µM*
Cc1ccc(-c2nc3cc(C(C)C)ccc3o2)cc1NC(=O)c1cccs1	-26%	.	.	?	-11%
CCN(CC)S(=O)(=O)c1ccc(NC(=O)C2c3ccccc3Oc3ccccc32)cc1	?	-1	10%	28µM*	-7%
O=C(O)Cn1cccc1C(=O)c1ccccc1	?	-1	21%	4%	8.9µM*
Clc1ccc(N=c2ssnc2Cl)cc1	-22%	11	4µM*	18µM*	13µM*
COCc1cc(C)nc(SCC(=O)c2ccc(O)c(O)c2)c1C#N	?	-1	56µM*	2%	?
CCNC(=S)/C(=C(/[O-])c1ccc([N+](=O)[O-])cc1)[n+]1ccccc1	-16%	-4	-15%	0%	?
CCCCN1C(=O)/C(=C2\SC(N3CCCCC3)=NC2=O)c2ccccc21	-23%	0	45µM*	6%	?
Cc1ccc(C(=O)CSC2=C(C#N)C(c3ccco3)CC(=O)N2)c(C)c1 (stereo not drawn)	-16%	-6	50µM*	-13%	?
COC(=O)CCC(=O)OC1(C)C(=O)C=C2C=C(C3CC3)N(c3cccc(C#N)c3)C=C2C1=O (stereo not drawn)	0%[11.6 µM]	-32*!	-24%	4%[11.6 µM]	?
O=c1cc(-c2ccc(O)cc2)oc2c(O)c(O)c(O)c(O)c12	?	-66*	4.5µM*	?	14µM*
CCCNC(=O)c1ccc(N2CCC3(CC2)CC(c2ccccc2)=NO3)c(NC(=O)c2ccc(Br)cc2)c1	.	2	20%	.	.
C1=CC2c3ccccc3NC(c3ccncc3)C2C1 (stereo not drawn)	?	-41*	32µM*	?	22µM*
COC(=O)C1=C(C)N(Cc2ccccc2)C(=NCc2ccco2)N[C@H]1c1ccc(Br)cc1	.	0	-7%	.	.
COc1ccc(C2=CC3=C(Br)C(=O)C(C)(OC(=O)c4ccco4)C(=O)C3=CO2)cc1 (stereo not drawn)	?	0	?	?	16µM*
CCOc1ccc2nc(NC(=O)Nc3cccs3)sc2c1	14µM*[quencher]	-2	-21%	?	?
CNc1ccc(Br)cc(C(=O)/C=C/c2cccc(OC)c2OC)c1=O	?	-32*	13µM*	?	14µM*
O=C(CN1CC(=O)Oc2ccccc21)NCc1ccco1	-9%	-3	56µM*	-8%	-20%
COc1ccc(Nc2ncccc2C(=O)Nc2ccccc2)cc1	-4%	-15	-13%	-4%	-4%
CCOC(=O)c1ccc(NC(=O)c2c(NCc3cccc(OC)c3OC)sc3c2CCC3)cc1	?	.	.	0%	?
O=C(c1ccco1)N1CCC[C@@]2(CCN(c3ccncc3)C2)C1	.	1	1%	.	.
COc1ccc(C(=O)NC(=S)Nc2nnn(C)n2)cc1	-8%	-1	56µM*	1%	-18%
O=C(NC1CCCCC1)C(=S)NCc1ccccc1	-11%	-1	4%	-1%	-11%
Cc1ccc(C)n1-c1ccc(N2CCOCC2)cc1	-8%	-19	-53%	-15%	8.9µM*
SMILES	Tau fluor cs	FBPA coupling cs	Sfp PPTase inh	Tau fibril FP	Tau fibril ThT
CCCCCCCCCC[N+](C)(C)CC/C=C1/c2ccccc2Sc2ccc(Cl)cc21	.	-3	32µM*	.	.
CCOc1ccc(S(=O)(=O)N2Cc3ccccc3CC2C(=O)Nc2ccc(NC(C)=O)cc2)cc1 (stereo not drawn)	?	.	.	-8%	3%
Cc1cc(N(C)C)ccc1N=Nc1ccc2ncccc2c1	?	-2	45µM*	11%	0.5µM*
COc1ccccc1-n1nc(-c2ccccc2)c2cnc3c(F)cc(F)cc3c21	-10%	.	.	-11%	-5%
Cc1ccc(-c2cc(-c3ccccc3)c(C#N)c(N)n2)o1	-12%	-2	7.9µM*	5%	?
Cc1c(Cl)cnn1CC(=O)NC1C(=O)N2C(C(=O)O)=C(CSc3nnnn3C)CSC12 (stereo not drawn)	-10%	0	50µM*	-11%	?
COc1ccc(-c2cn3cccnc3n2)cc1NC(=O)c1cc(C)cc(C)c1	-17%	.	.	0%	-19%
Cc1ccccc1-c1nc(SCC(=O)NCc2ccco2)c2c(=O)n(C)c(=O)n(C)c2n1	8%	.	.	2%	6%
OCCCc1cn(-c2ccccc2)c2ccccc12	-8%[2.34 µM]	4	19%	-3%[2.34 µM]	2%
COc1ccc(CCNC(=O)c2cc3c(=O)n(C)c4cc(Cl)ccc4c3s2)cc1OC	-5%	.	.	-3%	-8%
COc1ccc(-c2nc(CN3CCN(Cc4ccccc4)CC3)c(C)o2)cc1	.	2	6%	.	.
Cc1cccc(/N=C/c2sc3ccccc3c2O)n1	25µM*[fluorescent]	-3	12%	?	5.6µM*
COc1ccc(NC2=C(c3ccccc3)C(=O)c3ccccc32)cc1Cl	?	.	.	-7%	-18%
COC(=O)c1c(N)n(-c2ccc(N3CCOCC3)cc2)c2nc3ccccc3nc12	?	-13	-12%	?	10µM*
COc1ccc(/C(=C\C(=O)O)c2nccc3cc(OC)c(OC)cc23)cc1OC	-11%	0	-12%	-11%	-20%
CC(=O)Nc1ccc(-c2csc(NC(C)c3ccccc3)n2)cc1 (stereo not drawn)	?	-1	50µM*	11%	?
Cc1ccc(Nc2ccc(NCc3ccccc3)nn2)cc1C	?	0	-12%	?	?
CC(=O)c1ccc2c(c1)C1C=CCC1C(C(=O)O)N2 (stereo not drawn)	14%	3	-20%	2%	11%
Cc1ccc(-c2cc3c(N4CCN(c5cc(C)ccc5C)CC4)nccn3n2)cc1	-12%	.	.	1%	-8%
Cc1cc(O)c(C=O)c(O)c1C(=O)O	-17%	-2	-7%	-12%	?
O=c1[nH]c(=S)[nH]c2c1C(c1ccc(Br)cc1)c1c([nH]c(=S)[nH]c1=O)O2	.	7	45µM*	.	.
COc1ccc(NC(=S)N2CCC(N(C)CC3CCCO3)CC2)cc1Cl (stereo not drawn)	-8%	-1	40µM*	2%	-6%
CCOC(=O)c1c2c(c(=S)n(-c3ccccc3)c1N)CCC2	?	-19	13µM*	?	25µM*
Cc1cccc(OCC(=O)Nc2ccc(N3CCCC3)cc2)c1C	?	-3	?	10%	14µM*
Cc1ccc(NC(=O)Cn2c(O)c(N=NC(=O)c3cc4ccccc4cc3O)c3ccccc32)cc1	-22%	0	-16%	15%	?
Cc1ccc([C@H]2Nc3ccc(S(=O)(=O)Nc4cccc(Cl)c4C)cc3[C@H]3C=CC[C@H]32)cc1	?	.	.	-8%	13µM*
CSc1nncc(/C(C)=N\Nc2ccccc2C)n1	-16%	3	1%	-20%	0.89µM*
O=[N+]([O-])c1ccc(C[n+]2cccc3ccccc32)cc1	9%	1	-3%	4%	-2%
COc1cccc(-c2cc(C(=O)Nc3nc4ccccc4s3)c3ccccc3n2)c1	-24%	-2	40µM*	?	-15%
COC(=O)[C@@H](Cc1c[nH]c2ccccc12)NC(=O)c1ccc2c(c1)OCO2	.	-4	3%	.	.
